From PubChem
Most compounds without a hit are left out; they make up all but 5.9% or so of the library.
GLP1R ag = qHTS of GLP-1 Receptor Agonists; Glucagon-like peptide 1 receptor (Homo sapiens), P43220; HEK293 GLP-1R CRE-luciferase, luminescence, 4-6 h; cells express a hypersensitive GLP-1R form; Potency, µM (highest dose often 45.6 µM), actives largely listed as activators; 380,000 tested, 0.007% active; AID 624172, 2012
Target sequence (P43220 whole entry, looked up): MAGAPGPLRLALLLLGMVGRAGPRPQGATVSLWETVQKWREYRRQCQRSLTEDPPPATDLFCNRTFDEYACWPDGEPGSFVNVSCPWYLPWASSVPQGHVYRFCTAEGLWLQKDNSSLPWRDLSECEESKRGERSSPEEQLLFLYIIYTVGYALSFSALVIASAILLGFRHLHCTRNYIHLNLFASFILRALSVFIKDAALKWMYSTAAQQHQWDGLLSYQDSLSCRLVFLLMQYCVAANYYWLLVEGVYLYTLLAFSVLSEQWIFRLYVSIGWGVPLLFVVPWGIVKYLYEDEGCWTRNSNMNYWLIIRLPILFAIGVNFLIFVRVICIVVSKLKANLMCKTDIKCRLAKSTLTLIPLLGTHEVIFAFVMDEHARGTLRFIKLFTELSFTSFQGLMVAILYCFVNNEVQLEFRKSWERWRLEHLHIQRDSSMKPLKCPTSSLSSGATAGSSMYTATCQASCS
RORg inh = qHTS for inhibitors of ROR gamma transcriptional activity; Drosophila S2 Gal4-RORgamma UAS-luciferase reporter, 20 h; Nuclear receptor ROR-gamma (Mus musculus), P51450; Potency, µM (doses to about 53.6 µM), actives largely listed as inhibitors; AID 2551, 2010; 310,000 tested, 5.4% active; also: nearly all actives have a fitted effect of over 60% in size
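Drosophila S2 cells stably expressing Gal4-DBD/mouse RORγ fusion under metallothionein promoter plus UAS-luciferase; compound 1 h, then 700 uM CuSO4 induction for 20 h at ambient temperature; inhibition read as reduced luminescence.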
GLP1R inv ag = qHTS of GLP-1 Receptor Inverse Agonists (Inhibition Mode) | Glucagon-like peptide 1 receptor (Homo sapiens), P43220 | 410,000 tested, 1.6% active | HEK293 GLP-1R CRE-luciferase, luminescence, 24 h; GLP-1R form is constitutively active | AID 624417, 2012 | Potency, µM (highest dose often 38.3 µM), hits mostly inhibitors; also: nearly all actives have a fitted effect of over 55% in size
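Constitutively active GLP-1R drives a cAMP-responsive luciferase in stably transfected HEK293 cells; test compounds are added after overnight (12 h) attachment and left 24 hr, and signal loss in luminescence marks inhibition.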
Gal4-VP16 FLuc = VP16 counterscreen qHTS for inhibitors of ROR gamma transcriptional activity; Drosophila S2 Gal4-VP16 UAS-luciferase, luminescence, 20 h; Potency, µM (series often up to 53.6 µM), actives largely listed as inhibitors; 310,000 tested, 3.5% active;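 also: Gal4-VP16 expression switched on by copper sulfate through the metallothionein promoter; nearly all actives have a fitted effect of over 50% in size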
GLP1R cytotox = qHTS of GLP-1 Receptor Inverse Agonists: Cytotox Screen. HEK293 cAMP-luciferase reporter cells, luminescence, 24 h. Potency, µM (top dose mostly 38.3 µM), most hits filed as inhibitors. 410,000 tested, 0.13% active. AID 624418, 2012;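 also: loss of luciferase light is scored as toxicity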
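Quantitative HTS format, 1536 wells, 200 cells/uL seeded. Compounds: 23 nL, 24 h, 37 °C. Detection: luciferase reagent, luminescence at 12 min RT; decreased signal taken as cytotoxic.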
Large screens that a line does not name were inactive. Calls follow the shape of the dose curve; as a rule, active = well fitted curve in the direction sought with a large enough effect; inconclusive = small, poorly fitted or top-dose-only effect, or another doubt; inactive = no such curve, though single readings can be large; an effect the other way counts as inactive or inconclusive.

COc1ccc(C(=O)OCC(=O)Nc2nnc(-c3ccccc3)o2)cc1	RORg inh 4µM, Gal4-VP16 FLuc 5µM
COc1ccccc1NC(=S)N1CCCc2ccccc21	RORg inh 2.8µM
CCN(CC)C(=O)Cn1cnc2sc(C(=O)N3CCN(c4ccc(OC)cc4)CC3)c(C)c2c1=O	none
CN(Cc1ccc(F)cc1)C(=O)c1cccc(S(=O)(=O)N2CCN(c3ccc(F)cc3)CC2)c1	GLP1R inv ag 10µM (no result: RORg inh, Gal4-VP16 FLuc)
c1ccc(CCNc2ncnc3ccccc23)cc1	RORg inh 1.1µM, GLP1R inv ag inconclusive, Gal4-VP16 FLuc 0.56µM
COCCCNCCOCCOc1ccc(Cl)cc1C(C)(C)C	GLP1R inv ag 3.5µM, GLP1R cytotox inconclusive
COc1nc(Cl)cn(-c2ccc(C)cc2)c1=O	none
Cc1cccc(N2C(=O)CC(Sc3ncn[nH]3)C2=O)c1 (stereo unspecified)	RORg inh 13µM
CCc1ccc(C(=O)c2cn(CC(=O)Nc3ccc4c(c3)OCO4)c3ccc(CC)cc3c2=O)cc1	none (no result: RORg inh, Gal4-VP16 FLuc)
CSc1ccc(C2NN=C(c3ccccc3)S2)cc1 (stereo unspecified)	none (no result: RORg inh, Gal4-VP16 FLuc)
O=C(CNC(=O)c1ccccc1F)c1ccccc1	RORg inh 11µM, GLP1R inv ag inconclusive, Gal4-VP16 FLuc inconclusive
CCN1C(=O)c2ccc(C(=O)Nc3cccc(C(=O)O)c3)cc2C1=O	RORg inh 10µM, Gal4-VP16 FLuc inconclusive
CC1c2ccccc2SC(CCCN(C)C)c2ccccc21 (stereo unspecified)	RORg inh inconclusive, GLP1R inv ag 11µM, Gal4-VP16 FLuc inconclusive
Cc1ccc(COC(=O)c2ccc(-c3nnn(Cc4ccc(C)cc4)n3)cc2)cc1	none (no result: RORg inh, Gal4-VP16 FLuc)
COc1ccc(CN2COc3ccc4c(-c5ccccc5)cc(=O)oc4c3C2)cc1OC	none (no result: GLP1R ag, RORg inh, Gal4-VP16 FLuc)
Cc1ccccc1OCCCCn1cnc2ccccc21	GLP1R ag inconclusive, Gal4-VP16 FLuc 10µM
C=CCC(C)(O)c1cccs1 (stereo unspecified)	none (no result: GLP1R ag, GLP1R inv ag, GLP1R cytotox)
O=C(Nc1c(-c2ccccc2)nc2ccccn12)c1ccco1	none
COc1cc(OC)c(NC(=S)Nc2cccc(C)c2)cc1Cl	RORg inh 10µM, GLP1R inv ag inconclusive, Gal4-VP16 FLuc inconclusive
Cc1cc(C)cc(C(O)c2ncc(-c3ccc(Cl)cc3)[nH]2)c1 (stereo unspecified)	GLP1R inv ag 13µM (no result: RORg inh, Gal4-VP16 FLuc)
CCOc1ccccc1CNC(=O)C1CCCN(c2ncnc3onc(-c4ccc(F)cc4)c23)C1 (stereo unspecified)	none (no result: GLP1R ag, RORg inh, Gal4-VP16 FLuc)
CC(C)NC(=O)c1onc(CSc2ccc(F)cc2)c1C(=O)O	none
CC(=O)OCC(=O)Nc1cc(C#N)cc(NC(=O)COC(C)=O)c1Cl	none (no result: RORg inh, GLP1R inv ag, Gal4-VP16 FLuc, GLP1R cytotox)
CCCCCCOc1ccc(/C=N/NC(=O)C2CC2)cc1	none
CCN1C(=S)N[C@@H](c2cccs2)C(C(=O)OC)=C1C	RORg inh 4µM, Gal4-VP16 FLuc 20µM
Cc1ccc(NC(=S)N2CCc3[nH]c4ccccc4c3C2)cc1	RORg inh 6.3µM, GLP1R inv ag inconclusive
O=S(=O)(NCc1ccccn1)c1cc(C(F)(F)F)ccc1Cl	RORg inh 7.1µM, Gal4-VP16 FLuc inconclusive
COc1cccc(-c2nnn(CCC(=O)O)n2)c1	none
COC(=O)c1ccc2c(c1)C(C)(C)C(/C=C/c1ccccc1O)=[N+]2C	GLP1R inv ag inconclusive, GLP1R cytotox 10µM
Cc1ccc(S(=O)(=O)N2CCCN(S(=O)(=O)c3ccccc3Br)CC2)cc1	GLP1R inv ag inconclusive (no result: RORg inh, Gal4-VP16 FLuc)
CC(C)(C)OC(=O)NS(=O)(=O)Nc1ccccc1Br	none (no result: GLP1R ag, GLP1R inv ag, GLP1R cytotox)
O=C(NCc1ccccc1)c1onc(CSc2ccc(Cl)cc2)c1C(=O)NCC1CC1	GLP1R inv ag inconclusive (no result: RORg inh, Gal4-VP16 FLuc)
COC(=O)c1ccccc1NC(=S)NC(NC(=O)COc1ccccc1)C(Cl)(Cl)Cl (stereo unspecified)	RORg inh 5.62µM, GLP1R inv ag inconclusive, Gal4-VP16 FLuc inconclusive
c1ccc(-c2n[nH]c(-c3ccccn3)n2)cc1	RORg inh 1.1µM, GLP1R inv ag inconclusive, Gal4-VP16 FLuc 1.1µM
Cc1ccc(C(=O)Nc2nnc(-c3ccncc3)o2)cc1	none
CC(c1ccccc1F)n1cc(C(=O)NCc2ccncc2)nn1 (stereo unspecified)	RORg inh 2.8µM
CCCCC/C=C/C/C=C/CCCCCCCC(=O)NC(C)c1ccccc1 (stereo unspecified)	none (no result: RORg inh, GLP1R inv ag, Gal4-VP16 FLuc, GLP1R cytotox)
c1ccc(-c2cc(-c3nc(-c4ccccn4)no3)c3ccccc3n2)cc1	none (no result: RORg inh, Gal4-VP16 FLuc)
COc1ccc(OC(C)c2nc3ccccc3[nH]2)cc1 (stereo unspecified)	none (no result: GLP1R ag, RORg inh, Gal4-VP16 FLuc)
COc1cc2c(cc1OC)-c1cc(Nc3ccccc3Br)nc(=O)n1CC2	GLP1R ag 8.9µM
COC(=O)C1=C(C)N(Cc2ccccc2)C2=C(C(C)=O)C(c3ccccc3)[C@@](O)(C(=O)OC)C(=O)N2C1c1ccccc1 (stereo partly specified)	none (no result: GLP1R ag, GLP1R inv ag, GLP1R cytotox)
COC(=O)c1ccccc1NC(=S)NC(C)=O	RORg inh inconclusive
Cc1ccc(-n2c3nc(=O)[nH]c(=O)c-3cc3cc([N+](=O)[O-])ccc32)cc1C	RORg inh inconclusive, GLP1R inv ag 10µM, Gal4-VP16 FLuc inconclusive, GLP1R cytotox inconclusive
